# PubChem BioAssay (Tox21)
# Records with an inconclusive call do not appear. A number with no mark means an inactive call. Active and inactive are the calls of the source. The call rests on the fitted dose curve.
# Target: D(2) dopamine receptor (Homo sapiens) (UniProt P14416)
# Assay: Dopamine D2 receptor (DRD2) small molecule agonists, cell-based qHTS assay (AID 1963594); further: nearly all actives have a fitted effect of over 35% in size
# Details: HEK293-DRD2 cAMP HTRF, agonist mode, 30 min; series mostly up to 92.4 µM; activation: at the top concentration
# Description: National Center for Advancing Translational Sciences [NCATS]
# Division of Preclinical Innovation [DPI]
# U.S. Environmental Protection Agency [EPA]
# National Institutes of Environmental Health Sciences [NIEHS]
# National Toxicology Program [NTP]
# U.S. Food and Drug Administration [FDA]
# DRD2 is the D2 subtype of the dopamine receptor, which is coupled to Gi subtype of G protein-coupled receptor. This G protein-coupled receptor inhibits adenylyl cyclase activity. The DRD2-HEK293 cell line stably expressing D2 dopamine receptor can be used for screening agonists and antagonists of interactions between D2 and its ligands. The Hek293-DRD2 cAMP assay is based on HTRF technology. It measures changes of cAMP accumulation in response to Gi coupled GPCR activation or inhibition.
# Tox21 Assay Protocol Summary:
# DRD2-Hek293 cells were dispensed at 600 cells/3uL/well in 1536-well white plates using a Multidrop Dispenser. After the assay plates were incubated at a 37 C/5% CO2 incubator for 24 h, 1 uL of Ro20-1724 at final concentration of 0.1 mM was transferred to the assay plate by a Flying Reagent Dispenser. Following Ro20-1724 addition, 23 nL of compound dissolved in DMSO, positive controls or DMSO only was added to the assay plates via Wako pintool station. The assay plates were incubated at room temperature for 10 min. Next, 1 uL of NKH477 at 200nM was added into the plates. After the assay plates were incubated at room temperature for an additional 30 min, 2.5 ul/well of cAMP-d2 and 2.5 ul/well of anti-cAMP-cryptate were added respectively into the assay plates using a Flying Reagent Dispenser. The plates were incubated at room temperature for 1 h. The fluorescence intensity in the plates was measured at 340 nm excitation and 665 & 620 nm emission by an Envision plate reader.
# On the % scale 0 is the no-effect control and ±100 the full control effect.
# Sequence of D(2) dopamine receptor (Homo sapiens) (P14416 whole entry, looked up): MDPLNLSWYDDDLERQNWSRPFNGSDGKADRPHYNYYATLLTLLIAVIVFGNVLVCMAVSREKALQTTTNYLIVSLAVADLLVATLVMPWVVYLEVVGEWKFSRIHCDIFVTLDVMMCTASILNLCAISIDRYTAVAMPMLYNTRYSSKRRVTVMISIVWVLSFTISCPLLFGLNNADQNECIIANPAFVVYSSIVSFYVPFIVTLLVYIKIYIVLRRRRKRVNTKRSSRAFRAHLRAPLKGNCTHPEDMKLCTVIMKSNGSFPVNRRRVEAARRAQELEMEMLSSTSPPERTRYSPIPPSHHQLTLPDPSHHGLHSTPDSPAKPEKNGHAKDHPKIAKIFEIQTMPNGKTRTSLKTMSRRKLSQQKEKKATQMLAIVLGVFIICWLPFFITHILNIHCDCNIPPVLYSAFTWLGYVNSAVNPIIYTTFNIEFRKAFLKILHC
Compound,activation,Potency
COc1ccc(C(=O)c2cccc(O)c2)c(OC)c1,2%,
Cc1ncc(CSSCc2cnc(C)c(O)c2CO)c(CO)c1O,-4.58% [at 42.5 µM],
CC(C)(C)c1cc(C(C)(C)C)c(O)c(C(C)(C)C)c1,,inactive
CC1=NN(c2ccc(S(=O)(=O)O)cc2)C(=O)C1,0.81%,
CC(=O)OC1CC(C)OC(C)O1 (stereo not given),,inactive
CC(=O)c1ccc2ccccc2c1,2.23%,
CC1CNCC(C)O1 (stereo not given),-1.88%,
O=Cc1ccc(C(=O)O)cc1,-0.147%,
Cc1ccc(C(C)NC(=O)[C@@H](NC(=O)OC(C)C)C(C)C)cc1 (stereo not given in full),-5.69%,
O=C1C(c2[nH]c3ccc(S(=O)(=O)O)cc3c2O)=Nc2ccc(S(=O)(=O)O)cc21,-0.457%,
O=[N+]([O-])c1ccc(/C=C/c2ccc([N+](=O)[O-])cc2S(=O)(=O)O)c(S(=O)(=O)O)c1,,inactive
CCC(C)SSC(C)CC (stereo not given),-2.57%,
CCO/C([O-])=N/c1c[n+](N2CCOCC2)no1,-11.2% [at 42.5 µM],
C1COCCO1,0.238%,
Cc1ccccc1C,-4.9%,
CC(=O)CC/C=C(\C)CC/C=C(\C)CC/C=C(\C)CCC=C(C)C,-4.89% [at 42.5 µM],
CC[C@H](c1ccc(O)cc1)[C@@H](CC)c1ccc(O)cc1,,inactive
CC(C)(c1cc(Br)c(O)c(Br)c1)c1cc(Br)c(O)c(Br)c1,,inactive
CCc1ccc(Br)cc1,0.174%,
COc1cc(C(=O)N2CCCCCCC2)cc(OC)c1OC,-2.32% [at 42.5 µM],

Compound,activation,Potency
NC(=O)c1ccccc1Cl,0.675%,
Clc1ccc2c(c1)Nc1ccccc1S2,-1.12% [at 42.5 µM],
C1CCC(SSC2CCCCC2)CC1,0.426%,
CCCSc1ccc2nc(NC(=O)OC)[nH]c2c1,-0.927%,
CCCCCCCC/C=C\CCCCCCCC(=O)OCCCC,-5.29% [at 19 µM],
NCC1(Cc2noc(=O)[nH]2)CCCCC1,3.33%,
Nc1ccccc1S(=O)(=O)O,-7.05%,
COCCOCCOCCOCCOC,2.24%,
CC(C)CC(=O)O,1.5%,
CNCCO,0.416%,
CCCCC(CC)COC(=O)CC(C(=O)OCC(CC)CCCC)S(=O)(=O)O (stereo not given),,inactive
CCO[Si](C)(OCC)OCC,-0.149%,
CCN(CC)S(=O)(=O)c1ccc(C(=O)O)cc1,6.09% [at 42.5 µM],
CCOC(=O)CC(C)=O,-0.115%,
OCCCCCCCl,1.6%,
C/C=C/C(=O)C1=C(C)C=CCC1(C)C,-1.18%,
O[C@@H]([C@H](O)[C@H](O)CBr)[C@H](O)CBr,-1.83%,
CC(=O)Oc1ccccc1C(=O)Nc1ncc([N+](=O)[O-])s1,,inactive
COc1cc(C(=S)N2CCOCC2)ccc1O,15% [at 42.5 µM],
C=CC(=O)OCCN(CC)CC,3.68%,
